Screening data (PubChem BioAssay)
Hits are enriched below; roughly 19% of the tested compounds scored in any of these assays.
HT1080 IDH1KD tx: qHTS for induction of synthetic lethality in tumor cells producing 2HG: qHTS for the HT-1080-IDH1KD cell line | Potency, µM (top dose mostly 46.1 µM), without a hit: at the top dose activity, negative = toxicity, usual class: cytotoxic | HT-1080 IDH1 knockdown viability, ATP luminescence, 48 h | 360,000 compounds, 2% hits;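 also: potency is read from the fitted curve at half-maximal effect; 0% = DMSO wells and -100% = cell-free medium wells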
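HT-1080-IDH1KD cells (IDH1 knocked down), 750/well in RPMI with 5% FBS, treated with compound 48 h at 37 degrees C. Viability by CellTiter-Glo luminescence, normalised to DMSO and no-cell wells; concentration-response curves classed.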
DT40 TDP1 no CPT: qHTS for Inhibitors of human tyrosyl-DNA phosphodiesterase 1 (TDP1): qHTS in cells in absence of CPT; 420,000 compounds, 15% hits; Potency, µM (titrated, usually from 46.2 µM), inactives show at the top dose activity change, negative = growth inhibition, usual class: inhibitors; DT40 Tdp1-/- hTDP1 cells, no CPT, ATP luminescence, 48 h; also: potency is read from the fitted curve at half-maximal effect; nearly all actives have a fitted effect of over 55% in size
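Chicken DT40 Tdp1-/- cells stably complemented with human TDP1 were seeded at 400 cells/well with DMSO in place of 20 nM camptothecin. After compound pinning, cells grew at least 48 hr at 37 °C; viability read by CellTiter-Glo luminescence.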
TDP1 cell CPT: qHTS for Inhibitors of human tyrosyl-DNA phosphodiesterase 1 (TDP1): qHTS in cells in presence of CPT; chicken DT40 Tdp1-/-;hTDP1 cells + 20 nM CPT, ATP luminescence, 48 h; Potency, µM (top dose mostly 46.2 µM), for the others: top-dose activity change, negative = growth inhibition, hits mostly inhibitors; 420,000 compounds, 12% hits; also: potency is read from the fitted curve at half-maximal effect; nearly all actives have a fitted effect of over 55% in size
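Cell growth measured by CellTiter-Glo luminescence after a minimum 48 h, 37 C compound exposure with 20 nM CPT in Tdp1-knockout DT40 cells stably expressing hTDP1, seeded 400/well; qHTS titration format.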
IL-1B inflam inh: qHTS for Inhibitors of Inflammasome Signaling: IL-1-beta AlphaLISA Primary Screen. AID 743279, 2014. 360,000 compounds, 4.7% hits. THP-1 LPS/ATP IL-1B secretion, AlphaLISA, 16 h; stronger effect = lower value. activity change, % at 57.5 µM; in the data active = activity change below about -50%; inconclusive = mostly about -30% to -49%
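Secreted IL-1B measured by AlphaLISA bead assay after 16 h compound exposure of THP-1 cells; compounds (final up to 57.5 uM) added 1 h before LPS (250 ng/mL) and ATP (1.25 mM) stimulation; lower signal means less secretion.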
HT1080-NT tox: qHTS for induction of synthetic lethality in tumor cells producing 2HG: qHTS for the HT-1080-NT fibrosarcoma cell line | Potency, µM (doses to about 46.1 µM), for the others: top-dose activity, negative = less viability, most hits filed as cytotoxic | 360,000 compounds, 1.6% hits | HT-1080-NT fibrosarcoma viability, CellTiter-Glo ATP luminescence, 48 h | AID 686970, 2013;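 also: NT is the 2HG producing partner of a matched IDH1 knockdown line; potency is read from the fitted curve at half-maximal effect; 0% = DMSO-treated cells and -100% = media-only wells without cells; nearly all actives have a fitted effect of over 55% in size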
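Read-out is CellTiter-Glo luminescence after 10 minutes at room temperature, following 48 hours' compound treatment of HT-1080-NT cells (750 cells/well, RPMI, 5% FBS, 37 degrees C).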
Numbers without * were called inactive; i = inactive; ? = inconclusive; · = no result given; ! = not active in a repeat; [ ] = dose if it differs, or a comment. Unless noted, calls follow the shape of the dose curve; as a rule, active = well fitted curve in the direction sought with a large enough effect; inconclusive = small, poorly fitted or top-dose-only effect, or another doubt; inactive = no such curve, though single readings can be large; an effect the other way counts as inactive or inconclusive. Unless noted, % is scaled to controls: 0 for no effect and ±100 for the full control effect.

SMILES	HT1080 IDH1KD tx	DT40 TDP1 no CPT	TDP1 cell CPT	IL-1B inflam inh	HT1080-NT tox
CCN(CC)C(=O)CSc1nc2ccccc2c(=O)n1-c1cccc(OC)c1	1%	15µM*	?	?	-15%
O=C(c1ccc(N2C(=O)c3ccccc3C2=O)cc1)N1CCN(S(=O)(=O)c2ccccc2F)CC1	-1%	-28%	-2%	16	-2%
COc1ccc(S(=O)(=O)N(Cc2ccccc2)c2ccccc2C(=O)N2CCOCC2)cc1	?	?	?	72	23µM*
CC12CCC(=O)N1C(C(=O)Nc1nc3ccccc3s1)CS2 (stereo unspecified)	-3%	-2%	-2%	1	0%
CC(NC(=O)c1cccc(S(=O)(=O)N2CCc3ccccc32)c1)c1ccco1 (stereo unspecified)	-6%	18µM*	?	-6	-13%
COc1ccc(NC(=O)CSc2ccc3ccccc3c2)cc1S(=O)(=O)N1CCCCC1	-3%	16µM*	23µM*	-4	-1%
CN(CC(=O)NCc1ccc(F)cc1)S(=O)(=O)c1ccc2c(c1)c(=O)n(C)c(=O)n2C	-3%	-5%	-4%	-19	1%
OCC1(Cc2ccccc2)CCN(Cc2cnn(-c3ccccc3F)c2)CC1	-2%	-20%	0%	?	-4%
Cn1c(=O)c2c(ncn2CC(=O)OCC(=O)Nc2ccc(F)cc2Cl)n(C)c1=O	18%	1%	12%	-14	3%
O=C(C1Cc2ccccc2CN1S(=O)(=O)c1cccs1)N1CCCCCC1 (stereo unspecified)	1%	?	-29%	-3	7%
COc1cc(NC(=O)c2[nH]c(C)c(C(C)=O)c2C)cc(OC)c1OC	-1%	-28%	-24%	-15	7%
CN(Cc1ccccc1)C(=O)c1cccc(NC(=O)Cc2ccc(NC(=O)C3CCCN(C(=O)C4CC4)C3)cc2)c1 (stereo unspecified)	5%	?	-30%	6	-2%
COc1ccc(C(=O)N/N=C/c2ccccn2)cc1OC	-29%	?	?	-5	-15%
COc1ccc2[nH]c(C)c(CCNC(=S)Nc3ccccc3OC)c2c1	14%	23µM*	18µM*	-13	-1%
CC(=O)Cc1cc(O)c2ccccc2c1OC(=O)c1ccccc1	?	15µM*	?	27	?
O=C(c1ccccc1C(=O)N1CCN(c2ccccc2F)CC1)N1CCN(c2ccccc2F)CC1	-3%	?	18µM*	18	-6%
CC(=O)n1cc(C(C[N+](=O)[O-])SCCN)c2ccccc21 (stereo unspecified)	?	5.2µM*	5.2µM*	-97*	?
Cc1c(C(=O)N(C)CC2CCCN(C)C2)cnn1-c1nccc(-c2ccco2)n1 (stereo unspecified)	·	1%	3%	·	·
Cc1nn(CC(C)C)c(Cl)c1C(=O)NCC1CCCO1 (stereo unspecified)	9%	-1%	-9%	13	10%
O=C(COc1ccccc1)N(Cc1ccccc1)c1nc(-c2ccccc2)cs1	-21%	?	-27%	-4	?
CCCCN(Cc1cc2cc(C)ccc2[nH]c1=O)C(=O)c1ccccn1	6%	?	?	9	-4%
CC(C)NC(=O)N(C)C[C@H]1Oc2ccc(NS(=O)(=O)c3cn(C)cn3)cc2C(=O)N([C@H](C)CO)C[C@@H]1C	9%	-12%	-11%	7	15%
Cc1ccc(CN2CCCn3nc(C(=O)NCc4cc(C)ccc4C)cc3C2=O)cc1	·	16µM*	15µM*	·	·
CN(C)/C=N/n1cnc2ccccc2c1=O	29%	-10%	1%	5	5%
COc1cccc(NC(=O)Cn2c(-c3nonc3N)nc3ccccc32)c1	·	-3%	-12%	·	·
SMILES	HT1080 IDH1KD tx	DT40 TDP1 no CPT	TDP1 cell CPT	IL-1B inflam inh	HT1080-NT tox
O=C(/C=C/c1ccc(Br)cc1)NC(=S)NNC(=O)c1ccco1	15µM*	18µM*	?	39	16µM*
CCOC(=O)c1cc(N2CCCCC2)nc2ccccc12	4%	?	23µM*	5	9%
COc1cccc(-c2nnc(NC(=O)c3ccccc3Br)o2)c1	?	?	?	-29	?
COc1ccc(C(=O)N2CCC(C(=O)O)CC2)c2ccccc12	-1%	-13%	18%	2	0%
COc1ccc(CCc2nnc(CCC(=O)NCCc3ncccc3C)o2)cc1	3%	7%	1%	9	2%
COc1ccc(C2=C(Nc3ccc(Br)c(C)c3)c3ccccc3C2=O)cc1	·	12µM*	7.3µM*	·	·
CCC1=NN(C(=O)C(=O)Nc2ccc(Br)cc2)C(O)(C(F)(F)F)C1 (stereo unspecified)	?	-3%	-12%	44	21µM*
Oc1ccc(-c2ccccc2)cc1CN1CCCCCC1	-15%	18µM*	?	-26	?
O=C(NNC(=O)c1cc(Br)ccc1Cl)c1csc(N2CCOCC2)n1	-16%	2%	-1%	i	-1%
CC(=O)Nc1ccc(NC(=O)CC2SC(=O)N(CC(=O)c3ccccc3)C2=O)cc1 (stereo unspecified)	5%	21µM*	18µM*	-5	0%
COC(=O)c1ccc(NC(=O)C2C3C=CC(C3)C2C(=O)O)cc1 (stereo unspecified)	-14%	19%	-6%	0	?
COc1ccc(OC)c(CCNC(=O)c2ccc(CS(=O)(=O)c3ccc(Br)cc3)o2)c1	1%	?	21µM*	-12	-3%
CNC(=O)c1cccc(NC(=O)c2ccccc2OCc2ccccc2)c1	-30%	?	?	6	-20%
